The values that follow come from PubChem BioAssay AID2427 (National Center for Advancing Translational Sciences (NCATS), 2010).

Active and inactive are the calls of the source.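 Rule for the calls: active = melting temperature shift above 3 C; inconclusive = shift above 1 C but not above 3 C; inactive = the rest.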

The target of the assay is 15-hydroxyprostaglandin dehydrogenase [NAD(+)] (Homo sapiens) (UniProt P15428). The assay is described as follows: Thermal Shift Assay for Inhibitors of HPGD (15-Hydroxyprostaglandin Dehydrogenase). The conditions noted are these: Recombinant HPGD thermal shift, SYPRO orange DSF, at 250 µM, stronger effect = higher value. The gist of the method:
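Compounds at 50 or 250 uM final were assessed for stabilisation of 1 uM HPGD by SYPRO orange thermal denaturation (2 degree C/min ramp). Buffer was 100 mM Tris, pH 8.0, 0.01% Tween-20; cofactor NAD+ or NADH at 200 uM was optionally present.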

The mark [1] stands for this setting: measured here: delta Tm with NADH cofactor.

Sequence of 15-hydroxyprostaglandin dehydrogenase [NAD(+)] (Homo sapiens) (P15428 whole entry, looked up): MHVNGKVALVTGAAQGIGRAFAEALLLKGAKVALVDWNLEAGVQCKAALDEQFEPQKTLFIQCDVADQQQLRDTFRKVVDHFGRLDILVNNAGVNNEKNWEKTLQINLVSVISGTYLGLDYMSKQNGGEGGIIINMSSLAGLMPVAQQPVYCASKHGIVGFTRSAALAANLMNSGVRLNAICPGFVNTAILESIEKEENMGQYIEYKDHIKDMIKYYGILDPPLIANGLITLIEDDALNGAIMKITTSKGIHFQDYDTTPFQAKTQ

As to `COc1ccc(OC)c(C(=O)c2ccc(C(=O)N3CCCCC3)cc2)c1`, the thermal shift (delta Tm) is 3 C (active). Besides, the thermal shift (delta Tm) under setting [1] came out at 6.6 C.

Consider `COCCNC(=O)C1CCC(Cn2c(=S)[nH]c3ccccc3c2=O)CC1` (centres undefined), for which the thermal shift (delta Tm) was 3.7 C (active). Also, under setting [1], the thermal shift (delta Tm) was 4.7 C.
